This note sets out measurements from article PMC7862700, “An all-to-all approach to the identification of sequence-specific readers for epigenetic DNA modifications on cytosine”.

Common to all, as to assay: DAPPL (digital affinity profiling via proximity ligation, sequencing); 10 mM Tris-HCl pH 7.5, 50 mM NaCl, 1 mM DTT, 4% glycerol, room temperature, 30 min; GST-TFs on glutathione beads, 16-mer random dsDNA library, 0.1% formaldehyde crosslink after washing; high values mean tight binding
One experiment addresses T1, FEV (Homo sapiens, UniProt Q99581 1-238).
T1 sequence: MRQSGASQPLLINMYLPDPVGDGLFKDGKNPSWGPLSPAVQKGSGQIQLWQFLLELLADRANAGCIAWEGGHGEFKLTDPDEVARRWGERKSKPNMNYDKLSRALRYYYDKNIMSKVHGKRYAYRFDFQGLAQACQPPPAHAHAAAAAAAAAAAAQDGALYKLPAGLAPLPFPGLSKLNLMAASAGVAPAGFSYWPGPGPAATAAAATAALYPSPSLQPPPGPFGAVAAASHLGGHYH
The note with it: protein: recombinant; tags: N-terminal GST; dsDNA, one strand shown. The procedure, abridged:
(§1)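 Yeast served to express human transcription factors as GST fusions, which were then captured on glutathione beads and labelled with DNA barcodes. Pooled with a tag-only sample, they were incubated with 200 nmole of a 16-mer random double-stranded DNA library for 30 min at room temperature in Tris/NaCl/DTT/glycerol buffer, washed, crosslinked with 0.1% formaldehyde, ligated by proximity, amplified by PCR and sequenced. Dividing each hexamer's read frequency for a factor by its frequency for the tag-only sample gives the binding signal.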

The next experiment concerns the target ETV5 (Homo sapiens, UniProt P41161 1-510). The note with it: protein: recombinant; tags: N-terminal GST; dsDNA, one strand shown. In a few lines: as §1
Another experiment concerns the target HSF1 (Homo sapiens, UniProt Q00613 1-529). The conditions noted are these: protein: recombinant; tags: N-terminal GST; chain copies: 3; dsDNA, one strand shown. In a few lines: as §1
Another experiment concerns the target T2, SPIC (Homo sapiens, UniProt Q8N5J4 1-248).
T2 sequence: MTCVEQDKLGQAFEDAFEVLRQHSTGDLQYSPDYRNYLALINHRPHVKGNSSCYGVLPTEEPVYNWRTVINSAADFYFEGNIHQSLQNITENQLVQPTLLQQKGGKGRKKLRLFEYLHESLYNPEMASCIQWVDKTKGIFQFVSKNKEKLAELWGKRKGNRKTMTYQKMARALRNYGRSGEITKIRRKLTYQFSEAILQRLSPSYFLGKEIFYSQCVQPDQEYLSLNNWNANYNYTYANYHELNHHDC
The note with it: protein: recombinant; tags: N-terminal GST; dsDNA, one strand shown. In a few lines: as §1

The target in a further experiment is ELF4 (Homo sapiens, UniProt Q99607 1-663). The note with it: protein: recombinant; tags: N-terminal GST; dsDNA, one strand shown. In a few lines: as §1
Sequence of ELF4 (Q99607 whole entry): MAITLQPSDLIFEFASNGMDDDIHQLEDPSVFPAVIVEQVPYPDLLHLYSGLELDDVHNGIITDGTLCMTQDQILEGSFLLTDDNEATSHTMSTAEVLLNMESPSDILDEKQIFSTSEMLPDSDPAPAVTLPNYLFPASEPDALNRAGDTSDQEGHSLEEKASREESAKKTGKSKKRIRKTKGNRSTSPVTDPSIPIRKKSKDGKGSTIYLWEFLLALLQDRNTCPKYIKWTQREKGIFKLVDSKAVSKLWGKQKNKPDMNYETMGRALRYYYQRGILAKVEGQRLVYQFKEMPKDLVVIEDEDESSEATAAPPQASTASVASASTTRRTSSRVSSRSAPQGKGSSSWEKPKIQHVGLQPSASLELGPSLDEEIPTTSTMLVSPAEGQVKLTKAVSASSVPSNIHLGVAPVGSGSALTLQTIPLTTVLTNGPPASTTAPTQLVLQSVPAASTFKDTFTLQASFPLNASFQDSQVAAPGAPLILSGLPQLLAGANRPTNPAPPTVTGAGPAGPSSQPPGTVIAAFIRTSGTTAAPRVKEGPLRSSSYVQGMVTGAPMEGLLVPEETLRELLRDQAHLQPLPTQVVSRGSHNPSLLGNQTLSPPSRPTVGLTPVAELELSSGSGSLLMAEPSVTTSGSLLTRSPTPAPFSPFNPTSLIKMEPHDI
The target of the next experiment is T3, ELK4 (Homo sapiens, UniProt P28324-2 1-405).
T3 sequence: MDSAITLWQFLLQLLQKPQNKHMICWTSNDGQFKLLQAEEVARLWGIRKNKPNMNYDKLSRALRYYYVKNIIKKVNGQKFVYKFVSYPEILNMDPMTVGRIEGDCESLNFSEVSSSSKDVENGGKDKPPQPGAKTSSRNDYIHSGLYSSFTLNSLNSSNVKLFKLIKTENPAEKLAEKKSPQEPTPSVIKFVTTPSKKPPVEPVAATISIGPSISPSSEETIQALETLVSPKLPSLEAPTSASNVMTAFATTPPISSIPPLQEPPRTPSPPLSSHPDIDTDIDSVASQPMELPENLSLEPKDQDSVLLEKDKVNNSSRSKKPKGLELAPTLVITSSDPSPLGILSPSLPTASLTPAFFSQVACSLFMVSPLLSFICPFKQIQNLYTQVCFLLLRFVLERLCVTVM
The note with it: protein: recombinant; tags: N-terminal GST; dsDNA, one strand shown. In a few lines:
as §1

Another experiment has as its target T4, ETV2 (Homo sapiens, UniProt O00321 1-342).
T4 sequence: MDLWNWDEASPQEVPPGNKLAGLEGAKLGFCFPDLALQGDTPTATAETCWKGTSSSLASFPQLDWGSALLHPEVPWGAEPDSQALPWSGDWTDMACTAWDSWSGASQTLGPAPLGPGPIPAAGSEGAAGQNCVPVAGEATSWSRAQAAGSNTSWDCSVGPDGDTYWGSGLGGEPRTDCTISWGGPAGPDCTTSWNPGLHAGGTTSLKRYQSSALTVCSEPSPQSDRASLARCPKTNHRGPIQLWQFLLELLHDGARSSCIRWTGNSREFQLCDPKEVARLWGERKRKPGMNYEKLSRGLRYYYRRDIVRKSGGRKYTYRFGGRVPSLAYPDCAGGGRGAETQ
The note with it: protein: recombinant; tags: N-terminal GST; dsDNA, one strand shown. In a few lines: as §1

The target in a further experiment is T5, ELF3 (Homo sapiens, UniProt P78545 1-371).
T5 sequence: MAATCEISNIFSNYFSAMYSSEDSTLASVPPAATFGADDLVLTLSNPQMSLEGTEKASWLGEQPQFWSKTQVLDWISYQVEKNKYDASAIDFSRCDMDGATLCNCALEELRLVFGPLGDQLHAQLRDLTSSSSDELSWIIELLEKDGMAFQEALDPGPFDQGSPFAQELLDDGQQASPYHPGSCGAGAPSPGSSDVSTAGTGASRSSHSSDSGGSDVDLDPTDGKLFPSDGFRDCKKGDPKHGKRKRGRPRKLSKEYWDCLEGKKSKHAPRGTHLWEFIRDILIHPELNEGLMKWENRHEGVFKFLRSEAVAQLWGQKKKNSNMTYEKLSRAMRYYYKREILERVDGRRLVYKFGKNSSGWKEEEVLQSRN
The conditions noted are these: protein: recombinant; tags: N-terminal GST; dsDNA, one strand shown. The procedure, abridged: as §1

The target in a further experiment is CRX (Homo sapiens, UniProt O43186 1-299). The note with it: protein: recombinant; tags: N-terminal GST; dsDNA, one strand shown. The procedure, abridged:
as §1

The target in a further experiment is ETV1 (Homo sapiens, UniProt P50549 1-477). The note with it: protein: recombinant; tags: N-terminal GST; dsDNA, one strand shown. In a few lines:
as §1

The target of a further experiment is T6, ERF (Homo sapiens, UniProt P50548 1-548).
T6 sequence: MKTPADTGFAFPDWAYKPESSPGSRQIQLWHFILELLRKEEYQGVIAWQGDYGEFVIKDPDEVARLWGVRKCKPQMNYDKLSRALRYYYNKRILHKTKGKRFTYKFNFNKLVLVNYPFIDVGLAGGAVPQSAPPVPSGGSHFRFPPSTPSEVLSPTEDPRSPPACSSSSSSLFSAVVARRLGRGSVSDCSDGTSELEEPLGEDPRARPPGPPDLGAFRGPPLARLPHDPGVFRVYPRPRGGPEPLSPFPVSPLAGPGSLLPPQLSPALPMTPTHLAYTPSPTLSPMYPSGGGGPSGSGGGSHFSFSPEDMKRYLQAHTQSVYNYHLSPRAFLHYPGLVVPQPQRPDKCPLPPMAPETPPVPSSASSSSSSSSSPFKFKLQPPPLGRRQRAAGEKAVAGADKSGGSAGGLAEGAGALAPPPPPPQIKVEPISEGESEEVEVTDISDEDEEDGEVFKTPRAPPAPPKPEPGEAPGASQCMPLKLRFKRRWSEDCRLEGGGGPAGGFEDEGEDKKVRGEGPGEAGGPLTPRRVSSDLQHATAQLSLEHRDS
The note with it: protein: recombinant; tags: N-terminal GST; dsDNA, one strand shown. In a few lines:
as §1

For the next experiment, the target named is T7, ETV3L (Homo sapiens, UniProt Q6ZN32 1-361).
T7 sequence: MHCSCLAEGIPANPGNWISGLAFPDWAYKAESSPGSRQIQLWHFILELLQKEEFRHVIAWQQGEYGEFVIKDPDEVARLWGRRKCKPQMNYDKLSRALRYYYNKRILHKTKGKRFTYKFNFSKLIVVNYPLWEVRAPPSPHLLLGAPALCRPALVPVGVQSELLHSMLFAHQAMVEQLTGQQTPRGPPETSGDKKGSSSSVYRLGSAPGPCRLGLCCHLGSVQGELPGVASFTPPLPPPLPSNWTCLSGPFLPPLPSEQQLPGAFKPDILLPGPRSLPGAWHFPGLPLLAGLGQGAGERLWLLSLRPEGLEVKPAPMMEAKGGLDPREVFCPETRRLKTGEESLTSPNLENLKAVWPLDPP
The conditions noted are these: protein: recombinant; tags: N-terminal GST; dsDNA, one strand shown. In a few lines:
as §1

The next experiment has as its target T8, ETS2 (Homo sapiens, UniProt P15036 1-469).
T8 sequence: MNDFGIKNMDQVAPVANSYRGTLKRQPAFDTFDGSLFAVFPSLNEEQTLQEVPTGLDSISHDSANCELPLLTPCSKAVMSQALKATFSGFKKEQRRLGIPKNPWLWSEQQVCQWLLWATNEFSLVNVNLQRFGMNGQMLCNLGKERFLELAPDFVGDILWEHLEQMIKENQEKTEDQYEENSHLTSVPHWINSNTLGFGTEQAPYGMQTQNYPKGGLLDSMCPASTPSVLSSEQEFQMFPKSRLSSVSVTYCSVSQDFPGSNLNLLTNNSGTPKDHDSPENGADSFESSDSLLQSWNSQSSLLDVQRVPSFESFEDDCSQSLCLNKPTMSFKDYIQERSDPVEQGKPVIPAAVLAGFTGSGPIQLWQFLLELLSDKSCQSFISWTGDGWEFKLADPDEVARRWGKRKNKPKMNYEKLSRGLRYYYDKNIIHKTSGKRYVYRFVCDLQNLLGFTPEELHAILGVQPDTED
The note with it: protein: recombinant; tags: N-terminal GST; dsDNA, one strand shown. The procedure, abridged:
as §1

Another experiment concerns the target T9, SPDEF (Homo sapiens, UniProt O95238 1-335).
T9 sequence: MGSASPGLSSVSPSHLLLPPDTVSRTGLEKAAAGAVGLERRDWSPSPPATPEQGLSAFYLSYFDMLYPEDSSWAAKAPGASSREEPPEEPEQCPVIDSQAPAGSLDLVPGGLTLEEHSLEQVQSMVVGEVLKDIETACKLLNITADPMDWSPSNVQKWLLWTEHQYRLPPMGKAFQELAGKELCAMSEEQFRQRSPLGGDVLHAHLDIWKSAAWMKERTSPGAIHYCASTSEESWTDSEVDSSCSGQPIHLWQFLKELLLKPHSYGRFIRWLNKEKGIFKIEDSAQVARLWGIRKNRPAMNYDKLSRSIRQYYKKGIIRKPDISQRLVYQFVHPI
The note with it: protein: recombinant; tags: N-terminal GST; dsDNA, one strand shown. In a few lines:
as §1

A further experiment deals with T10, ETV7 (Homo sapiens, UniProt Q9Y603 1-341).
T10 sequence: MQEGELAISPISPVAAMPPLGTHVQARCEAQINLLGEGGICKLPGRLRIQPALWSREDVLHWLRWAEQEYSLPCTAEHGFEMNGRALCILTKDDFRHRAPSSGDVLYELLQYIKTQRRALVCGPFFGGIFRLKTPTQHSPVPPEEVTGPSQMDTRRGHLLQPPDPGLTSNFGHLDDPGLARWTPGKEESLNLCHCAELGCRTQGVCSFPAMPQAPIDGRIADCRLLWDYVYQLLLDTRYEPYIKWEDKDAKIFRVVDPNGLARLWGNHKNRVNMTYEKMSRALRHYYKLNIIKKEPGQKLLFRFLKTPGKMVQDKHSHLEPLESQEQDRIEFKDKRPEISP
The conditions noted are these: protein: recombinant; tags: N-terminal GST; dsDNA, one strand shown. In a few lines: as §1

In the next experiment the target is T11, ELF5 (Homo sapiens, UniProt Q9UKW6-2 1-255).
T11 sequence: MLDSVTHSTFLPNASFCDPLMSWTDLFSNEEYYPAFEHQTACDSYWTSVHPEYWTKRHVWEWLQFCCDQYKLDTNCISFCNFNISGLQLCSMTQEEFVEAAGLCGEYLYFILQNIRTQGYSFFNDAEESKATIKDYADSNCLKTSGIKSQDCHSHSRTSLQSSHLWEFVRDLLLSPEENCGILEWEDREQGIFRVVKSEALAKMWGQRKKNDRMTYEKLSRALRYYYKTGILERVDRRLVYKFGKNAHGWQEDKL
The note with it: protein: recombinant; tags: N-terminal GST; dsDNA, one strand shown. In a few lines:
as §1

For the next experiment, the target named is T12, ETV3 (Homo sapiens, UniProt P41162-2 1-143).
T12 sequence: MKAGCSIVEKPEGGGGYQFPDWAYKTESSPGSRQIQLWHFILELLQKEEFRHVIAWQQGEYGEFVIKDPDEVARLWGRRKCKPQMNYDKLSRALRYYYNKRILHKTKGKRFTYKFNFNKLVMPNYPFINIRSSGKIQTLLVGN
The conditions noted are these: protein: recombinant; tags: N-terminal GST; dsDNA, one strand shown. In a few lines:
as §1

A further experiment has as its target ETV6 (Homo sapiens, UniProt P41212 1-452). The conditions noted are these: protein: recombinant; tags: N-terminal GST; dsDNA, one strand shown. In a few lines: as §1

Sequence of ETV5 (P41161 whole entry): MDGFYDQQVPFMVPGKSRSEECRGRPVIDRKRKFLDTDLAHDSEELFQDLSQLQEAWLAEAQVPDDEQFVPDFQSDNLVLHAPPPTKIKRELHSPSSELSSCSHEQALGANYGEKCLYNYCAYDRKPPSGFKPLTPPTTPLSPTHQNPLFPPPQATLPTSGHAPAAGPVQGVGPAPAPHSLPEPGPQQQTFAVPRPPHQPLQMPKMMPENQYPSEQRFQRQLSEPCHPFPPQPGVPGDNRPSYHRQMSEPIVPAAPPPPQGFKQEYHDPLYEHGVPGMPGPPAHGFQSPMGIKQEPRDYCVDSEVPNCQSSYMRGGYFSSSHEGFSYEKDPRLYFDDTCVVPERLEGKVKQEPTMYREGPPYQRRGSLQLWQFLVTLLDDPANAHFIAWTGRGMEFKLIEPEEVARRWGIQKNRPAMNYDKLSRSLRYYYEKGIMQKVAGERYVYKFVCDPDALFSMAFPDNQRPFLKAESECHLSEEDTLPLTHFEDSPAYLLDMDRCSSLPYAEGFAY
Sequence of HSF1 (Q00613 whole entry): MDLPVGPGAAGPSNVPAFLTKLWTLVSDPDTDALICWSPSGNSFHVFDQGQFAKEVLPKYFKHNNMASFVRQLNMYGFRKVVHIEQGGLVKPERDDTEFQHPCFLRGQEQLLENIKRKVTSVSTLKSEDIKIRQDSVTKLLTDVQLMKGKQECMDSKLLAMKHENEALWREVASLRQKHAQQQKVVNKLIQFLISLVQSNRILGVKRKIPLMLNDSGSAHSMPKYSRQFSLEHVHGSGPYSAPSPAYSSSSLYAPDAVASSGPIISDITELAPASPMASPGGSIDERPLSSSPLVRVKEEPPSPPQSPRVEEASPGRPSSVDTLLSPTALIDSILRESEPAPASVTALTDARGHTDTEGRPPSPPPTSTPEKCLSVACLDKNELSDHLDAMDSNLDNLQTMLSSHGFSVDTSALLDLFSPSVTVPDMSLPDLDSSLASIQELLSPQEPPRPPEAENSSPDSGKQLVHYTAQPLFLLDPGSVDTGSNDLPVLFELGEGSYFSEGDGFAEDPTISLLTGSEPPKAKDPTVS
Sequence of ETV6 (P41212 whole entry): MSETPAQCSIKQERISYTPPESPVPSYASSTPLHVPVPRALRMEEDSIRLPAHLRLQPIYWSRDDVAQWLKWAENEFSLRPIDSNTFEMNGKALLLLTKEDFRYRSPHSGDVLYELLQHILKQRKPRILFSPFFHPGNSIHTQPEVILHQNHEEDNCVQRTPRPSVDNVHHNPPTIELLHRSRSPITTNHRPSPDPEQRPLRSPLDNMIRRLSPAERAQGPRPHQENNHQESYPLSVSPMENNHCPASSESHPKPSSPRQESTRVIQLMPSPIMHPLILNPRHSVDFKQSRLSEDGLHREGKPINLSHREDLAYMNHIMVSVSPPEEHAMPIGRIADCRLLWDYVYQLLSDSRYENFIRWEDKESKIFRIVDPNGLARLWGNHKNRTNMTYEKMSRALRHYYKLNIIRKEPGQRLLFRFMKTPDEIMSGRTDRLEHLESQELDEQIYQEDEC
Sequence of CRX (O43186 whole entry): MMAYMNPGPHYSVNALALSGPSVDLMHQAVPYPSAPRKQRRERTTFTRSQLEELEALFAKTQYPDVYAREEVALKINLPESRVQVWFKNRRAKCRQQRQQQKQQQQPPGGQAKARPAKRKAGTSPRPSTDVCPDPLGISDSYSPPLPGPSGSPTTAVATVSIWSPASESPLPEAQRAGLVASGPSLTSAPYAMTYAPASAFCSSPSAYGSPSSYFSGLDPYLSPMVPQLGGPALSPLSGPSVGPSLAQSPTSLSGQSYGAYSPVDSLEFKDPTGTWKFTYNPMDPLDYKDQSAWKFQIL
Sequence of ETV1 (P50549 whole entry): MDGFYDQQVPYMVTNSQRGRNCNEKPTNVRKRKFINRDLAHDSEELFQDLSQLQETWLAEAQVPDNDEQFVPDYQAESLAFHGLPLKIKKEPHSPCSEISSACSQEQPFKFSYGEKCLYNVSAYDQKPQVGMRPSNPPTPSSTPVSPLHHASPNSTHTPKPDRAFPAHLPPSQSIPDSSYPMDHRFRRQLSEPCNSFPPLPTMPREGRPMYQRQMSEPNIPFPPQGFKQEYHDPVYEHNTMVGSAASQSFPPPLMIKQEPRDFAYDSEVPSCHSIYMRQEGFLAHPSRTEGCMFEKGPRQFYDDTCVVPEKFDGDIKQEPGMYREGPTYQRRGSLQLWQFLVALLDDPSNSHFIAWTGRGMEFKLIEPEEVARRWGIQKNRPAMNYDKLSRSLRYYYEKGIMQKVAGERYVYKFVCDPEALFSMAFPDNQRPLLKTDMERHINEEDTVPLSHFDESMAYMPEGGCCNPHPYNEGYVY

Turning to GCTCTC, the binding signal in the experiment with FEV was 1.47 fold enrichment (6-mer frequency, TF over GST control); with ETV5 it was 1.28 fold enrichment (6-mer frequency, TF over GST control); in the experiment with HSF1, 1.42 fold enrichment (6-mer frequency, TF over GST control); with SPIC, 1.33 fold enrichment (6-mer frequency, TF over GST control); with ELF4 it was 1.45 fold enrichment (6-mer frequency, TF over GST control); with ELK4, 1.56 fold enrichment (6-mer frequency, TF over GST control). In addition, the binding signal in the experiment with ETV2 is 1.61 fold enrichment (6-mer frequency, TF over GST control); with ELF3, 1.35 fold enrichment (6-mer frequency, TF over GST control); in the experiment with CRX, 1.24 fold enrichment (6-mer frequency, TF over GST control); with ETV1 it was 1.57 fold enrichment (6-mer frequency, TF over GST control); with ERF, 1.42 fold enrichment (6-mer frequency, TF over GST control); with ETV3L, 1.52 fold enrichment (6-mer frequency, TF over GST control). The binding signal with ETS2 is 1.51 fold enrichment (6-mer frequency, TF over GST control); with SPDEF it was 1.12 fold enrichment (6-mer frequency, TF over GST control); in the experiment with ETV7, 1.25 fold enrichment (6-mer frequency, TF over GST control); with ELF5, 1.2 fold enrichment (6-mer frequency, TF over GST control); in the experiment with ETV3, 1.48 fold enrichment (6-mer frequency, TF over GST control); with ETV6, 1.43 fold enrichment (6-mer frequency, TF over GST control).
